Results taken from ChEMBL document CHEMBL3433997, “St. Jude Leishmania screening dataset” (2016).

Assays:
Assay type in all cases: functional
[1] = target: Solute carrier family 2, facilitated glucose transporter member 1 (Homo sapiens) (UniProt P11166); experiment: ST_JUDE_LEISH: Cytotoxicity at 2uM final concentration against transgenic Leishmania Mexicana promastigotes LmGLUT1 that are glucose transport deficient and complemented with the human glucose transporter GLUT1. Activity is measured by DNA content using SYBR green in vitro
Solute carrier family 2, facilitated glucose transporter member 1 (Homo sapiens), sequence (P11166 whole entry): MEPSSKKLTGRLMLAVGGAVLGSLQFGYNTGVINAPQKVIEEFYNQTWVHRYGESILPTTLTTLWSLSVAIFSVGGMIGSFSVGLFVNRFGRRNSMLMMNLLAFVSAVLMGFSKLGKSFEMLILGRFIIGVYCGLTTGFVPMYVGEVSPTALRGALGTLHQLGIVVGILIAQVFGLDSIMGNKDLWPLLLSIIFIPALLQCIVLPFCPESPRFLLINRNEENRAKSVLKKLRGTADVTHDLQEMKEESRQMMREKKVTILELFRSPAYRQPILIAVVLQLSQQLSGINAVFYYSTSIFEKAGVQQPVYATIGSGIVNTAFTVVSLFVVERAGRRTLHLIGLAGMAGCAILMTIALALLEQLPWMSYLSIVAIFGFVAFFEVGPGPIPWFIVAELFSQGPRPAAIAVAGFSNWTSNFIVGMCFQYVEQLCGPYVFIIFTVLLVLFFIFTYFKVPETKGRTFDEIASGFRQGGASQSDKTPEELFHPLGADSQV

[2] = target: Hexose transporter 1 (Plasmodium falciparum) (UniProt O97467); experiment: ST_JUDE_LEISH: Cytotoxicity at 2uM final concentration against transgenic Leishmania Mexicana promastigotes LmPfHT that are glucose transport deficient and complemented with the Plasmodium falciparum hexose transporter. Activity is measured by DNA content using SYBR green in vitro
[3] = target: Glucose transporter (Leishmania mexicana) (UniProt O61059); experiment: ST_JUDE_LEISH: Cytotoxicity at 2uM final concentration against transgenic Leishmania Mexicana promastigotes LmGT2 that are glucose transport deficient and complemented with the L. Mexicana glucose transporter 2. Activity is measured by DNA content using SYBR green in vitro

SMILES | inhibition [1] [%] | inhibition [2] [%] | inhibition [3] [%]
O=C(COc1ccccc1)NC1CCN(c2ccnc3cc(Cl)ccc23)C1 (configuration not stated) | 0.14 | 1 | 1.75
CO/N=C(\C)c1ccc2c(c1)CCN(CCC1CCC(NC(=O)c3cccc(-c4noc(C)n4)c3)CC1)CC2 (configuration not stated) | 3.41 | -1.53 | 0.75
c1cc(CNC2CCCC2)cc(-c2ccc(CNc3ccc4ncccc4c3)cc2)c1 | -0.78 | 0.28 | -2.51
Cc1cc(Nc2c(C(N)=O)cnc3cc(-c4ccoc4)ccc23)ccc1N1CCN(C)CC1 | -1.39 | -0.31 | -0.69
CCn1ccc2c(N3CCCS3(=O)=O)cc(C(=O)N[C@@H](Cc3ccccc3)[C@H](O)CNC(C)(C)c3cccc(OC)c3)cc21 | 0.43 | 2.4 | 1.49
CC(C)c1sc(N2CCN(C)CC2)nc1C(=O)NCCc1cccc(Cl)c1 | 6.7 | 3.42 | 3.93
CN(C)CCNC(=O)c1cccc(-c2cnc3ccc(NCc4ccc(Cl)c(Cl)c4)nn23)c1 | 8.3 | 8.99 | 7.6
Cc1c(CNCCCNc2cc(=O)c3ccccc3[nH]2)sc(-c2ccco2)c1Br | 14.4 | 13.6 | 13.9
O=C(Nc1cccc(-c2cccc(-c3nc4cc(F)ccc4[nH]3)c2)c1)c1csnn1 | 6.12 | 4.57 | 1.83
COc1ccccc1CCNc1nc(C)cc(N[C@@H](Cc2ccccc2)C(=O)NCc2cccc(F)c2)n1 | 5.91 | 1.53 | 5.51
Cc1ccc(Nc2nc(C)cc(N3CCN(c4ccccc4)CC3)n2)cc1 | 5.18 | 5.92 | 2.13
Clc1ccc(/N=C(/NCCCCCCCN/C(=N\c2ccc(Cl)cc2)Nc2ccc(Cl)cc2)Nc2ccc(Cl)cc2)cc1 | 0.4 | 1.89 | -1.85
Nc1nc(N)c2c(ccc3nn(Cc4ccccc4)cc32)n1 | -0.49 | 0.59 | -0.15
COc1ccc2[nH]c(C(=O)Nc3ccc4[nH]c(-c5ccccc5)nc4c3)cc2c1 | 4.44 | 2.1 | 0.82
COc1ccc(-c2ccc(NC(=O)c3cccc(Cl)c3)cc2)cc1CN1CCC(O)CC1 | 14.6 | 15.5 | 12.4
CCCOc1ccccc1-c1nc2[nH]c3c(c2c(=O)[nH]1)CCN(C)C3 | -1.19 | -0.54 | -1.12
CC(CN1CCN(C)CC1)C(=O)Nc1cccc(-c2ccc(-c3nc4cc(F)ccc4[nH]3)cc2)c1 (configuration not stated) | 4.67 | 3.13 | 2.7
Cc1cccc2nc(-c3ccc(-c4cccc(NC(=O)c5cccc(C(N)=O)c5)c4)cc3)[nH]c12 | 3.55 | 3.07 | 2.8
CCCn1c(Sc2ccc(C#N)c([N+](=O)[O-])c2)nnc1-c1ccc(OC)cc1 | 1.76 | 0.24 | -0.23
CN(C)CCNCc1cccc(-c2cccc(-c3nc4ccccc4[nH]3)c2)c1 | 2.56 | 2.66 | 1.85
Cc1ccc(Cl)cc1NC(=O)c1c(-c2ccccc2Cl)noc1C | -0.47 | -1.54 | -0.61
CCc1cccc(NC(=O)c2ccc(CN3CCCN(CC4CCCCC4)CC3)cc2)c1 | 10.3 | 10 | 13.4
CS(=O)(=O)CCNCc1ccc(-c2cc3c(Nc4ccc(OCc5cccc(F)c5)c(Cl)c4)ncnc3s2)[nH]1 | 0.33 | 0.24 | 0.92

SMILES | inhibition [1] [%] | inhibition [2] [%] | inhibition [3] [%]
N=C(N)NC(=O)Nc1cc(Cl)c(Cl)c(C(F)(F)F)c1 | 2.87 | 3.46 | 1.58
COc1cc(C(=O)Nc2nc3ccccc3[nH]2)ccc1OCC(=O)Nc1cccc(C(F)(F)F)c1 | 2.59 | 2.67 | 1.11
Clc1cc(Cl)c2cc(CNCCCNc3ccc4ccccc4n3)[nH]c2c1 | 0.53 | 0.95 | 1
O=C(NCc1ccccc1)Nc1ccc(-c2cccc(-c3nc4cc(C(F)(F)F)ccc4[nH]3)c2)cc1 | -0.99 | -0.18 | -1.23
O=C(/C=C/c1ccc(Cl)c(Cl)c1)NCCCCCCN1CCCN(C(=O)Nc2ccc(F)c(F)c2)CC1 | 0.72 | 0.44 | 2.39
Cc1cc(C(=O)OCC(N)=O)c(C)n1-c1ccc(F)cc1 | -0.25 | 6.13 | 3.07
O=C(N/C=N/c1cc([N+](=O)[O-])c(-c2ccncc2)n1-c1ccccc1)c1cccc(O)c1 | 0.21 | 0.41 | 0.38
N#Cc1ccc2c(c1)CCN(CCC1CCC(NC(=O)/C=C/c3ccc(Cl)c(Cl)c3)CC1)CC2 (configuration not stated) | 9.87 | 13.1 | 6.83
CCN(CC)CCCN1CCN(C(=O)c2cccc(-c3noc(C(F)(F)F)n3)c2)CC1 | 5.54 | 4.63 | 4
CN(CCS(C)(=O)=O)Cc1ccc(-c2ccc3ncnc(Nc4ccc(OCc5cccc(F)c5)c(Cl)c4)c3c2)o1 | 2.97 | 0.92 | -0.85
O=C(/C=C/c1ccc(Cl)c(Cl)c1)NCCCCCN1CC[C@H](NC(=O)Nc2ccc(Oc3ccccc3)cc2)C1 | -0.32 | -1.24 | 1.17
CCN(CC)CCCOc1ccc(Nc2nccc(-c3c(-c4cccc(NC(=O)c5c(F)cccc5F)c4)nn4ccccc34)n2)cc1F | 58 | 56.7 | 10.5
COc1ccc(Nc2nc(=Nc3ccccc3)nc(NN=Cc3cc(Cl)ccc3O)[nH]2)cc1 | 1.37 | 2.04 | 1.08
CCCCCCOc1ccc(/C(N)=N\Cc2ccccc2)c2c1CCCC2 | 2.62 | 3.36 | 0.11
CC1CCN(CC[C@H]2CCCN2S(=O)(=O)c2cccc(NC(=O)Nc3ccc(C(F)(F)F)cc3)c2)CC1 | 0.63 | 1.64 | -0.02
O=C(Cn1c(CCc2cccc(F)c2F)cc(=O)c2ccccc21)N(Cc1ccc(-c2ccc(C(F)(F)F)cc2)cc1)C1CCN(CCN2CCOCC2)CC1 | 1.92 | 1.75 | 1.28
CCN(CC)CCN(Cc1ccc(-c2ccc(C(F)(F)F)cc2)cc1)C(=O)Cn1c(CCc2ccc(F)c(F)c2F)nc(=O)c2ccccc21 | 8.82 | 7.31 | 10.2
CCc1c[nH]c2c(N3CCCCC3=O)cc(C(=O)N[C@@H](Cc3ccccc3)[C@H](O)CNCc3cccc(OC)c3)cc12 | -0.8 | -2.31 | 0.87
COc1ccc2c(=NN=Cc3cccc(C)n3)cc(-c3ccccc3)[nH]c2c1 | 4.3 | 2.19 | 4.08
COc1cc2nc(NCCn3nc(C)cc3C)nc(NCCc3ccccc3)c2cc1OC | -0.49 | 5.15 | 1.08
O=C(/C=C/c1ccc(Cl)c(Cl)c1)NC1CCC(CN2CCC(c3nc4cccnc4[nH]3)CC2)CC1 (configuration not stated) | 1.77 | 2.5 | -2.89
COc1c(C2CCN(CCN3CCC(CNC(=O)c4ccc(-c5ccc(C#N)cc5)cc4)CC3)CC2)ccc2c1CCCC2 | 3.97 | 8.83 | 8.54
CN(CCCc1c[nH]c2ccccc12)CCC1CCC(NC(=O)/C=C/c2ccc(Cl)c(Cl)c2)CC1 (configuration not stated) | 3.61 | 2.63 | 1.8

SMILES | inhibition [1] [%] | inhibition [2] [%] | inhibition [3] [%]
O=C(CCCC(=O)Nc1ccc(C2=NCCN2)cc1)Nc1ccc(C2=NCCN2)cc1 | 0.86 | 0.54 | -0.14
Cc1nc(C)c(-c2ccc(-c3ccc(F)cc3)cc2)c(O)c1Cl | 1.77 | 2.48 | 0.55
COC(=O)CCCCOc1c(OC)cc(Cc2cnc(N)nc2N)cc1OC | 11.2 | 7.13 | 7.7
O=C(Cn1cc(C=C2SC(=NC3CCCC3)N(C3CCCC3)C2=O)c2ccccc21)N1CCCC1 | 4.24 | 1.46 | 0.81
NS(=O)(=O)c1cccc(-c2ccc3ncc(N4CCOCC4)nc3c2)c1 | 1.24 | 2.84 | -0.09
O=C(/C=C/c1ccc(Cl)c(Cl)c1)NCCCCCN1CCCC(CNS(=O)(=O)c2cccc(C(F)(F)F)c2)C1 (configuration not stated) | -0.87 | -0.18 | -1.57
COc1ccc2ncc(F)c(CCN3CC[C@@H](CNCc4cc(C)c5c(c4)OCCO5)C3)c2n1 | 7.09 | 8.46 | 5.39
CCN(CC)S(=O)(=O)c1cc(-c2ccc(=O)n(CC(=O)c3ccc(C)cc3)n2)ccc1C | 4.68 | 6.23 | 2.45
CC(C)c1ccc(Nc2nc(NCCc3c[nH]cn3)nc(NCc3ccccc3)n2)cc1 | 1.58 | 1.6 | 0.61
Nc1ncc(-c2ccc(NC(=O)Nc3cc(C(F)(F)F)ccc3F)cc2)c(N)n1 | -0.9 | 0.23 | 0.6
CCOC(=O)c1ccc(Nc2cc(Nc3ccc(C(=O)OCC)cc3)nc(C)n2)cc1 | 7.7 | 35.2 | 3.24
COC(=O)C(Cc1ccccc1)NC(=O)NC1CCN(c2ccnc(Nc3ccc(F)cc3)n2)C1 (configuration not stated) | 1.44 | 0.86 | 3.07
CCOc1cc(C(=O)NCCCN2CCCCC2C)ccc1-c1nc2cc(Cl)ccc2[nH]1 (configuration not stated) | 2.37 | 2.23 | 0.87
CNC(=O)C(C)N(c1ccc(Cl)cc1)c1nc(C(C)(C)C)cs1 (configuration not stated) | -1.9 | -2.14 | 3.15
CCCCCN1CCN(Cc2cccc(NC(=O)c3ccc(Cl)c(Cl)c3)c2)CC1 | 1.39 | 1.08 | 1.32
Cc1cccc2sc(N(CCCn3ccnc3)C(=O)C=Cc3cccs3)nc12 | 12.6 | 12.7 | 6.56
Cc1cnc(C(=O)Nc2ccc3c(c2)CCCN(Cc2c[nH]c4cnccc24)C3)cn1 | 11.1 | 11.4 | 9.32
CCNC(=O)Nc1cccc(-c2cccc(-c3nc4cccc(C)c4[nH]3)c2)c1 | 4.32 | 2.2 | 3.06
Cc1cccc2nc(-c3cccc(-c4ccc(CN5CCCC5CN)cc4)c3)[nH]c12 (configuration not stated) | 1.85 | 0.15 | 0.68
c1ccc(-c2nc(NC3CCCCC3)cc(C3CC3)n2)nc1 | 1.84 | 1.91 | 1.62
CC(C)CCN(Cc1cncn1Cc1cccc(C(F)(F)F)c1)C(=O)c1cncc(-c2ccccc2)c1 | 3.6 | 4.72 | 1.28
O=C(NCC1CCC(C(=O)NCCN2CCCCC2)CC1)c1ccc(O)c(-c2ccc(Cl)c(Cl)c2)c1 (configuration not stated) | -0.83 | 0.49 | 0.18
COc1ccc2ncc(F)c(CCN3CC[C@H](NC(=O)c4ccc5c(n4)NC(=O)CS5)[C@H](O)C3)c2n1 | 10.7 | 9.73 | 1.48
